This excerpt belongs to a sample that is enriched for hits.
FBPA Giardia inh: blocks Giardia fructose-bisphosphate aldolase activity | A8B2U2 | purified Giardia FBPA | Potency, µM (top dose mostly 59.6 µM), without a hit: top-dose activity, negative = inhibition, actives largely listed as inhibitors | 290,000 compounds, 0.71% hits; also: nearly all actives have a fitted effect of over 55% in size
Target sequence (A8B2U2 whole entry, looked up): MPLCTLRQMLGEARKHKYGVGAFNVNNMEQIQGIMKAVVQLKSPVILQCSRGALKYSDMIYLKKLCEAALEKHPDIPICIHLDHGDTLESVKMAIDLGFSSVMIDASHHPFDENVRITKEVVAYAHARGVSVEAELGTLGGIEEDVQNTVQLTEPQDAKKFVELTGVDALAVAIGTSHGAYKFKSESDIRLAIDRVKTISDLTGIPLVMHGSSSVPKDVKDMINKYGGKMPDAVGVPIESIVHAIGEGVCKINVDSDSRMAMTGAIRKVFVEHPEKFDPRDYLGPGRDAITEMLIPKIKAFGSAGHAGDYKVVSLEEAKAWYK
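Giardia FBPA (40 nM reagent) was preincubated 10 min at RT with compound (up to 57.5 uM final), then substrate plus GAPDH/TPI/NAD/arsenate coupling system with diaphorase/resazurin was added; resorufin fluorescence (525/598 nm) was read after 20 min.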
Cruzain inh Det: blocks cruzain activity in presence of Triton detergent. purified cruzain, Z-FR-AMC fluorescence, 0.01% Triton. Potency, µM, inactives show max response, negative = inhibition, usual class: inhibitors. 200,000 compounds, 0.43% hits. AID 1478;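 also: plate controls were neutral wells for no effect and buffer without enzyme for full effect; nearly all actives have a fitted effect of over 40% in size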
Target sequence (P25779 123-467 limits assumed): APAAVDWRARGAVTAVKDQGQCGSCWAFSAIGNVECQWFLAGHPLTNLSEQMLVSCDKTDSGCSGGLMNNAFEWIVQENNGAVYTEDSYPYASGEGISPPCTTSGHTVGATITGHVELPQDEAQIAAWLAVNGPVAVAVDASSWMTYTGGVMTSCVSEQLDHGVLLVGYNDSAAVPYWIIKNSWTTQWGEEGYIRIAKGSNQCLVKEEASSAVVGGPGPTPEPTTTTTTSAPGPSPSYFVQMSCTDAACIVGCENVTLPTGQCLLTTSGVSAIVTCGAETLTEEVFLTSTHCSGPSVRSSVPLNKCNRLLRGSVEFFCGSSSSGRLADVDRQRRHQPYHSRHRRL
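Z-FR-AMC hydrolysis (2 uM substrate) by cruzain (1.5 nM) monitored kinetically at ex 360/em 450 nm after 15 min room-temperature compound exposure; 0.01% Triton X-100, pH 5.5, 5 mM DTT.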
Cruzain inh noDet: blocks cruzain activity in detergent-free assay; purified cruzain, Z-FR-AMC fluorescence, no detergent; Potency, µM, for the others: max response, negative = inhibition, most hits filed as inhibitors; 200,000 compounds, 2.3% hits; AID 1476;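 also: plate controls were enzyme without inhibitor for no effect and buffer without enzyme for full effect; nearly all actives have a fitted effect of over 40% in size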
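Detergent-free condition (0.00005% Triton X-100) in acetate buffer pH 5.5 with DTT. 1.5 nM enzyme and compound were pre-mixed 15 min, then 2 uM Z-FR-AMC substrate added; reaction progress from fluorescence change between first and third reads (60 s).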
* = called active by the depositor; u = inconclusive; x = no result shown. Calls follow the shape of the dose curve; as a rule, active = well fitted curve in the direction sought with a large enough effect; inconclusive = small, poorly fitted or top-dose-only effect, or another doubt; inactive = no such curve, though single readings can be large; an effect the other way counts as inactive or inconclusive. Unless noted, % is scaled to controls: 0 for no effect and ±100 for the full control effect; potency is read from the fitted curve at half-maximal effect.

SMILES	FBPA Giardia inh	Cruzain inh Det	Cruzain inh noDet
COC(=O)c1ccc(C(=O)Nc2cc(Cl)ccc2Cl)cc1NC(=O)c1ccc(N(C)C)cc1	4.8%	-4.8%	3.16µM*
CCOc1cc(-c2ccc(N)c(OCC)c2)ccc1N	-3.0%	-7.8%	25.1µM*
CC(C)(C)OC(=O)NCCCCC1=CC2=CC(=O)C(C)(OC(=O)C3CCCC3)C(=O)C2=CO1 (stereo not given)	-1.3%	2.6%	2.4%
CCc1ccc(-c2nc(NC(=O)c3ccc(OCC(=O)Nc4ccc(F)cc4)c(OC)c3)sc2C)cc1	5.6%	-4.8%	3.98µM*
CC(/C=C/c1ccc(N(C)C)cc1)=N\N=C(/N)SC1CC(=O)N(c2ccc(C(=O)O)cc2)C1=O (stereo not given)	-2.9%	u	10µM*
O=[N+]([O-])c1ccc2c(c1)N([O-])C1(CCCCC1)[N+]2=O	7.92µM*	x	x
CCOc1ccc(C(=S)N2CCCC2)cc1	-2.3%	-1.6%	-5.2%
COc1cc([N+](=O)[O-])ccc1NC(=O)CSc1nccn1C	0.8%	x	x
O=C(Nc1ccc(Cl)c(C(F)(F)F)c1)c1ccc2c(c1)CCN2S(=O)(=O)c1ccccc1	x	-0.2%	25.1µM*
NNc1nc(Nc2ccccc2)nc(N2CCCCC2)n1	7.4%	-11.1%	12.6µM*
COc1cccc(C(=O)Nc2nnc(-c3ccccc3)s2)c1	-4.8%	x	x
CC[C@H](C)[C@H](NC(=O)CNC(=O)[C@@H](NC(=O)[C@@H](NC(=O)[C@H](Cc1ccc(O)cc1)NC(=O)[C@H](CC(C)C)NC(=O)[C@H](C)NC(=O)[C@H](CCC(N)=O)NC(=O)CNC(=O)[C@@H]1CCCN1C(=O)CNC(=O)[C@H](Cc1ccccc1)NC(=O)[C@H](Cc1cnc[nH]1)NC(=O)[C@@H](NC(=O)CNC(=O)[C@H](CCCNC(=N)N)NC(=O)[C@H](CCCNC(=N)N)NC(=O)[C@@H](NC(=O)[C@H](CC(N)=O)NC(=O)[C@@H](N)CS)[C@@H](C)O)[C@@H](C)CC)[C@@H](C)O)[C@@H](C)O)C(=O)O	0.9%	x	x
Cc1ccc(-c2cc(C(=O)Nc3cc(C)ccc3C)[nH]n2)c(O)c1	-0.3%	-1.5%	12.6µM*
O=C(NCc1ccc(-c2nc3ccccc3s2)cc1)c1ccc(Br)o1	5.0%	1.3%	u
COc1cc(/C=C/C(=O)c2ccc(NS(=O)(=O)c3ccc(C)cc3)cc2)cc(OC)c1O	-12.9%	-6.0%	u
CCOC(=O)c1oc2ccc(S(=O)(=O)n3nc(-c4ccc(Cl)cc4)cc3N)cc2c1C	-6.9%	1.9%	12.6µM*
COc1cc([N+](=O)[O-])ccc1NC(=O)CSc1nc2ccccc2n1-c1ccccc1	-0.9%	-2.4%	12.6µM*
O=C(Nc1nnc(-c2ccccc2SCc2ccccc2)s1)Nc1ccccc1F	9.6%	-0.6%	3.16µM*
Cn1c(-c2ccc3c(c2)OCO3)cnc1NCc1cccc(Cl)c1	u	-4.4%	6.6%
O=C(Nc1ccc2nc(SCC(=O)N3CCOCC3)sc2c1)c1ccccc1Cl	x	-7.1%	-1.2%
CCSC[C@H](NC(=O)[C@H](C)N)C(=O)N[C@@H](CC(=O)O)C(=O)N[C@H](C(=O)N[C@@H](C)C(=O)N[C@H](C(=O)N[C@@H](CSCC)C(=O)N[C@H](C(=O)N[C@H](C(=O)N[C@@H](Cc1cnc[nH]1)C(=O)N[C@@H](CCCNC(=N)N)C(=O)N[C@@H](CC(C)C)C(=O)N[C@@H](C)C(=O)NCC(=O)N[C@@H](CC(C)C)C(=O)N[C@@H](CC(C)C)C(=O)N[C@@H](CO)C(=O)N[C@@H](CCCNC(=N)N)C(=O)N[C@@H](CO)C(=O)NCC(=O)NCC(=O)N[C@H](C(=O)N[C@H](C(=O)N[C@@H](CCCCN)C(=O)N[C@@H](CC(N)=O)C(=O)N[C@@H](CC(N)=O)C(=O)N[C@@H](Cc1ccccc1)C(=O)N[C@H](C(=O)N1CCC[C@H]1C(=O)N[C@H](C(=O)N[C@@H](CC(N)=O)C(=O)N[C@H](C(=O)NCC(=O)N[C@@H](CO)C(=O)N[C@@H](CCCCN)C(=O)N[C@@H](C)C(=O)N[C@@H](Cc1ccccc1)C(N)=O)C(C)C)[C@@H](C)O)C(C)C)C(C)C)C(C)C)[C@@H](C)O)C(C)C)[C@@H](C)O)[C@@H](C)O	1.0%	x	x
CN(C)S(=O)(=O)c1ccc(NC(=O)Cc2ccc(S(=O)(=O)N3CCOCC3)s2)cc1	-15.8%	x	x
C=CCN1C(=O)NC(=O)/C(=C/c2c(CCN(C)C(=O)c3ccccc3)cc3c(c2OC)OCO3)C1=O	-6.1%	x	x
CC1(C)[C@@H](CC(=O)O)CCC[C@@H]1CC(=O)O	x	5.0%	1.9%
CCC(Cl)CC(Cl)C(Cl)C(Cl)C(Cl)C(C)Cl (stereo not given)	x	3.8%	-18.9%
SMILES	FBPA Giardia inh	Cruzain inh Det	Cruzain inh noDet
Cc1cc2cc(CNC(=O)c3cc4ccccc4o3)ccc2n1C	-0.4%	-3.7%	25.1µM*
COC(=O)c1ccccc1-c1ccc(C(c2c(C)[nH][nH]c2=O)c2c(C)[nH][nH]c2=O)o1	4.5%	x	x
O=C(NCc1ccccc1Cl)C(=O)NCC(c1ccco1)S(=O)(=O)c1cccs1 (stereo not given)	x	-7.6%	-3.2%
O=C(N/N=C1\CC2CC=CC12)c1ccc(Br)cc1 (stereo not given)	-6.7%	x	x
COc1ccc(CCNC(=O)C(=O)NCC(c2ccco2)S(=O)(=O)c2ccccc2)cc1OC (stereo not given)	x	-1.7%	-5.7%
CC(CO)(CO)Nc1ncnc2ccccc12	x	0.2%	8.2%
Nc1c(C(=O)NCC2CCCO2)sc2nc3c(c(-c4ccco4)c12)CC/C3=C\c1ccco1 (stereo not given)	u	28.2µM*	-4.4%
COc1ccc(-c2cc(C(C)=O)c(C)n2CCC(=O)Nc2cccc(C)c2C)cc1	x	0.1%	-1.4%
NNC(=O)[C@@H](O)[C@H](O)[C@H](O)CO	x	3.9%	6.6%
C/C=C/c1ccc2oc(-c3ccc(O)cc3)c(C)c2c1	0.2%	-4.8%	8.6%
COc1c(O)cc2oc(-c3ccc(O)cc3)cc(=O)c2c1O	-0.7%	x	x
Cc1cc(Cl)ccc1OC(C)C(=O)Nc1ccc(S(=O)(=O)Nc2cnc3ccccc3n2)cc1 (stereo not given)	9.0%	25.1µM*	u
CC(=O)Nc1ccc(S(=O)(=O)Nc2cccc(-c3ccc(N4CCC(C)CC4)nn3)c2)cc1	x	-2.7%	11.5%
Cc1ccc2oc3c(c(=O)c2c1)C(c1ccc(O)cc1)N(c1nc(C)c(C)s1)C3=O (stereo not given)	x	-1.2%	6.1%
O=c1cc(-c2ccccc2)oc2cc(O)c(O)c(O)c12	9.98µM*	-8.3%	u
CN(C)S(=O)(=O)c1ccc(C(=O)Nc2ccc(-n3nncc3-c3ccccc3)cc2)cc1	x	-0.3%	-15.9%
COc1ccc(-c2nn3c(-c4ccccn4)nnc3s2)cc1OC	15.2%	-5.4%	-13.2%
COc1cccc(NC(=O)CSc2nc3ccc(NC(=O)c4cccs4)cc3s2)c1	x	-3.6%	u
O=C(Nc1ccc(N2CCOCC2)cc1)c1ccc2nc(-c3ccco3)c(-c3ccco3)nc2c1	-6.4%	-5.7%	-3.5%
COc1ccc(NC(=O)c2ccc(-c3nc(COc4ccccc4)c(C)o3)cc2)cc1	x	-1.6%	2.1%
CN1CCN(c2nc3c(c(=O)n(C)c(=O)n3C)n2C)CC1	x	0.5%	-4.1%
N#Cc1c(N)n(CCNC(=O)c2ccc(Cl)cc2)c2nc3ccccc3nc12	-22.3%	-4.1%	9.0%
Cc1cc(C)c(NC(=O)c2sc3nc(C)cc(C)c3c2NC(=O)c2ccccc2)c(C)c1	x	-0.3%	-3.3%
CCCn1c2ccc(C)cc2c2nnc(SCCN3CCOCC3)nc21	5.7%	x	x
CCC12CN3CC(C)(CN(C1)C3c1ccc(O)cc1O)C2=O (stereo not given)	x	0.0%	-0.5%
O=C(c1ccccc1)[C@H]1[C@H](c2ccccc2)[C@@]2(N=C(c3ccccc3)OC2=O)C2c3ccccc3C=NN21 (stereo not given in full)	-5.3%	-7.5%	10µM*
